Data as given in PubChem BioAssay.
Calls of active or inactive are those of the source. Unless noted, the rule behind the calls is not given here.

How the values were obtained:
[1] = resazurin metabolic signal in HepG2 cells – cell-based, resazurin fluorescence, 24 h, PK04 Diversity Set, profiling panel (AID 1172); conditions: HepG2 viability, higher = more signal; note: test concentration not given here
[2] = budding yeast growth changes without added modifier – OD600, strain BY4716, 24 h, basal condition, primary screen (AID 1173); conditions: S. cerevisiae BY4716 growth, OD600, 24 h; higher = more signal, called active from +8 up or from −8 down
[3] = viability profiling in MM1S myeloma cells – cell-based, resazurin fluorescence, basal, 24 h, PK04 Diversity Set, profiling panel (AID 1174); conditions: higher = more signal, called active from +8 up or from −8 down;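 note: MM1S multiple myeloma cell line; test concentration not given here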
[4] = molecular target: Dihydroorotate dehydrogenase (quinone), mitochondrial (Plasmodium falciparum (isolate 3D7)) (UniProt Q08210); experiment: inhibition of P. falciparum DHODH – biochemical, C-terminal His tag, absorbance 600 nm, primary screen (AID 1175); conditions: PfDHODH enzyme, DCIP absorbance 600 nm; higher = more signal, called active from +8 up or from −8 down;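 note: recombinant parasite enzyme with a five histidine tag at its C terminus; test concentration not given here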
Chain of Dihydroorotate dehydrogenase (quinone), mitochondrial (Plasmodium falciparum (isolate 3D7)) (Q08210 whole entry, looked up): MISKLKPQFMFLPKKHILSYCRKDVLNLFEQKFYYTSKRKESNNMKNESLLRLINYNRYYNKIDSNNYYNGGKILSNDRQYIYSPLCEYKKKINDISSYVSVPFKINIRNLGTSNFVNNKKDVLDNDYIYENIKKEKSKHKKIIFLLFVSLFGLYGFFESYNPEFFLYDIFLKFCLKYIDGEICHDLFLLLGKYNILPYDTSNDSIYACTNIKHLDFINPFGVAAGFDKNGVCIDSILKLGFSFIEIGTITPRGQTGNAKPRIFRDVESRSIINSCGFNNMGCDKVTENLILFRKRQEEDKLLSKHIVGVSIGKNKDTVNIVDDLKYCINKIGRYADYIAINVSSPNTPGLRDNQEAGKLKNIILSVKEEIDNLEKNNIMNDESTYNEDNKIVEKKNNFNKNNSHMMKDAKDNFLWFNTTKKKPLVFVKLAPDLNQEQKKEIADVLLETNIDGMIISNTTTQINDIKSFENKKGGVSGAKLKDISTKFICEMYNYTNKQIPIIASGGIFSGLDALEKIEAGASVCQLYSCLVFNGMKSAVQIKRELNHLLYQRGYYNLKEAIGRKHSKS

[5] = inhibition of PAO1 biofilm formation – strain PAO1, LB-PBS medium, absorbance 600 nm, primary screen (AID 1176); note: test concentration not given here; conditions: P. aeruginosa PAO1 growth/biofilm, A600, 12 h; higher = more signal
[6] = growth modulation of vineyard yeast isolate – strain RM11-1a, OD600, basal, 24 h, primary screen (AID 1177);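 note: cultures grown under basal conditions with no added stressor; test concentration not given here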; conditions: S. cerevisiae RM11-1a growth, OD600, 24 h; higher = more signal, called active from +8 up or from −8 down
[7] = growth of efflux-deficient E. coli DRC39 – strain DRC39, OD650, 24 h, E. coli filamentation inducers, primary screen (AID 1178);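 note: growth measured as culture turbidity by optical density at 650 nm; test concentration not given here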; conditions: E. coli DRC39 acrAB, higher = more signal, called active from +8 up or from −8 down
[8] = growth of efflux-deficient E. coli DRC39 – strain DRC39, OD650, 48 h, E. coli filamentation inducers, primary screen (AID 1179);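 note: screen aims at cell division blockers that make cells filament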; conditions: E. coli DRC39 delta-acrAB growth, higher = more signal, called active from +8 up or from −8 down
[9] = viability profiling in RPMI8226 myeloma cells – cell-based, resazurin fluorescence, basal, 24 h, PK04 Diversity Set, profiling panel (AID 1180); conditions: higher = more signal;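 note: RPMI8826 multiple myeloma cell line at 5000 cells per well; test concentration not given here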
[10] = molecular target: E3 ubiquitin-protein ligase XIAP (Homo sapiens) (UniProt P98170); experiment: small molecules binding XIAP protein – biophysical, small-molecule microarray, fluorescence 635 nm, primary screen (AID 1181); conditions: higher = more signal;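 note: score merges 667 nm emission and signal to noise over triplicate slides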
Chain of E3 ubiquitin-protein ligase XIAP (Homo sapiens) (P98170 whole entry, looked up): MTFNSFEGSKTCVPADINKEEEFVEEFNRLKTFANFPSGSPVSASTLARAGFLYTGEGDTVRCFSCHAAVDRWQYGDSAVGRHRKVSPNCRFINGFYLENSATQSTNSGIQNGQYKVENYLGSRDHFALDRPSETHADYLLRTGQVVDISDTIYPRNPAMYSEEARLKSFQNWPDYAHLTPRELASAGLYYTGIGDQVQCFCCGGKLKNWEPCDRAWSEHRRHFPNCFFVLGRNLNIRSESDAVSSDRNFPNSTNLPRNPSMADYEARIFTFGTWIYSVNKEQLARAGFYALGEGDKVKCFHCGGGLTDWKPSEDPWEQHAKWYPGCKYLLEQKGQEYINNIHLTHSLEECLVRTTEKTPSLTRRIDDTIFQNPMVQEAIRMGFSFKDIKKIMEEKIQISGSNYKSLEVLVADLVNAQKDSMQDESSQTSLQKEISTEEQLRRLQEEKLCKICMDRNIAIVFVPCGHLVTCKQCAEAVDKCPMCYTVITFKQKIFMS

## O=C1C2=CC[C@H]3C(=O)N(Cc4ccccc4)C(=O)[C@H]3[C@H]2[C@H](O)[C@@H]2O[C@H]12
[1]
  z-score: 0.35
[2]
  z-score: -2.16 (inactive)
[3]
  z-score: -5.73 (inactive)
[4]
  composite z-score: -1.59 (inactive)
[5]
  z-score: 0.0821 (inactive)
[6]
  z-score: -1.22 (inactive)
[7]
  z-score: -0.416 (inactive)
[8]
  z-score: -0.425 (inactive)
[9]
  z-score: -3.38
[10]
  composite z-score: 0.0006

## O=C1[C@H]2[C@H]3[C@H](O)[C@H](O)CC(=NOC[C@@H](O)COCc4ccco4)[C@@H]3CC[C@H]2C(=O)N1Cc1ccccc1
[1]
  z-score: 0.379
[2]
  z-score: -1.64 (inactive)
[3]
  z-score: -0.737 (inactive)
[4]
  composite z-score: -0.137 (inactive)
[5]
  z-score: -1.01 (inactive)
[6]
  z-score: -0.426 (inactive)
[7]
  z-score: 0.17 (inactive)
[8]
  z-score: 0.616 (inactive)
[9]
  z-score: 0.569
[10]
  composite z-score: -0.194

## CCN1C(=O)[C@H]2[C@H]3[C@H](O)[C@H](O)CC(=NOCC(C)C)[C@H]3CC[C@H]2C1=O
[1]
  z-score: -0.259
[2]
  z-score: -0.36 (inactive)
[3]
  z-score: -0.929 (inactive)
[4]
  composite z-score: -0.649 (inactive)
[5]
  z-score: -0.225 (inactive)
[6]
  z-score: -0.117 (inactive)
[7]
  z-score: 0.645 (inactive)
[8]
  z-score: 0.568 (inactive)
[9]
  z-score: -0.971
[10]
  composite z-score: -0.122

## O=C1C[C@@H](O)[C@@H](O)[C@@H]2[C@@H]3C(=O)N(C4CCCCC4)C(=O)[C@@H]3CC[C@@H]12
[1]
  z-score: -0.432
[2]
  z-score: 0.133 (inactive)
[3]
  z-score: -0.262 (inactive)
[4]
  composite z-score: -0.506 (inactive)
[5]
  z-score: -1.13 (inactive)
[6]
  z-score: 0.356 (inactive)
[7]
  z-score: -0.574 (inactive)
[8]
  z-score: -0.354 (inactive)
[9]
  z-score: -0.27
[10]
  composite z-score: 0.333

## COC(=O)[C@H](C)NC(=O)CCC1CC(OC(=O)NCc2cccc3ccccc23)CC2(CCCC(COC(=O)NCCC(C)C)O2)O1 (stereo not given in full)
[1]
  z-score: 0.817
[2]
  z-score: -0.274 (inactive)
[3]
  z-score: 0.505 (inactive)
[4]
  composite z-score: -1.24 (inactive)
[5]
  z-score: -0.0691 (inactive)
[6]
  z-score: -0.186 (inactive)
[7]
  z-score: 0.443 (inactive)
[8]
  z-score: 0.594 (inactive)
[9]
  z-score: 0.452
[10]
  composite z-score: -0.191

## CC(C)=CCCC(C)=CCON=C1C[C@@H](O)[C@@H](O)[C@@H]2[C@@H]3C(=O)N(Cc4ccc5c(c4)OCO5)C(=O)[C@@H]3CC[C@H]12
[1]
  z-score: 0.659
[2]
  z-score: 0.522 (inactive)
[3]
  z-score: -0.503 (inactive)
[4]
  composite z-score: -0.108 (inactive)
[5]
  z-score: 0.437 (inactive)
[6]
  z-score: 1.01 (inactive)
[7]
  z-score: 0.454 (inactive)
[8]
  z-score: 0.0551 (inactive)
[9]
  z-score: -0.402
[10]
  composite z-score: -0.144

## CCOC(=O)CCN1C(=O)[C@H]2[C@H]3[C@H](O)[C@H](O)CC(=NO[C@@H]4O[C@H](CO)[C@@H](O)[C@H](O)[C@H]4O)[C@H]3CC[C@H]2C1=O
[1]
  z-score: -0.228
[2]
  z-score: 0.87 (inactive)
[3]
  z-score: -0.433 (inactive)
[4]
  composite z-score: 0.29 (inactive)
[5]
  z-score: -0.483 (inactive)
[6]
  z-score: -0.402 (inactive)
[7]
  z-score: -0.739 (inactive)
[8]
  z-score: -0.0907 (inactive)
[9]
  z-score: -0.162
[10]
  composite z-score: 0.106

## CSCC[C@@H]1NC(=O)CC=C[C@@H](C)COC(=O)[C@H](C)COC1=O
[1]
  z-score: 0.376
[2]
  z-score: -1.59 (inactive)
[3]
  z-score: 0.745 (inactive)
[4]
  composite z-score: -0.766 (inactive)
[5]
  z-score: 0.483 (inactive)
[6]
  z-score: -2.43 (inactive)
[7]
  z-score: 1.17 (inactive)
[8]
  z-score: -0.216 (inactive)
[9]
  z-score: -0.135
[10]
  composite z-score: 0.418

## COC(=O)[C@H](C)NC(=O)CCC1CC(OC(=O)NCc2cccc3ccccc23)CC2(CCCC(COC(=O)NCCOc3ccccc3)O2)O1 (stereo not given in full)
[1]
  z-score: 0.311
[2]
  z-score: -0.689 (inactive)
[3]
  z-score: 0.875 (inactive)
[4]
  composite z-score: -0.989 (inactive)
[5]
  z-score: -0.458 (inactive)
[6]
  z-score: 0.149 (inactive)
[7]
  z-score: 0.008 (inactive)
[8]
  z-score: -0.693 (inactive)
[9]
  z-score: 0.564
[10]
  composite z-score: -0.275

## O=C1[C@H]2[C@H]3[C@H](O)[C@H](O)CC(=NO[C@@H]4O[C@H](CO)[C@@H](O)[C@H](O)[C@H]4O)[C@@H]3CC[C@H]2C(=O)N1C1CCCCC1
[1]
  z-score: -0.841
[2]
  z-score: 0.431 (inactive)
[3]
  z-score: -2.35 (inactive)
[4]
  composite z-score: -0.201 (inactive)
[5]
  z-score: 0.553 (inactive)
[6]
  z-score: 0.237 (inactive)
[7]
  z-score: -0.0163 (inactive)
[8]
  z-score: 0.27 (inactive)
[9]
  z-score: -0.917
[10]
  composite z-score: -0.132

## CCOC(=O)CCN1C(=O)[C@H]2[C@H]3[C@H](O)[C@H](O)CC(=O)[C@@H]3CC[C@H]2C1=O
[1]
  z-score: 1.09
[2]
  z-score: -0.375 (inactive)
[3]
  z-score: 0.344 (inactive)
[4]
  composite z-score: 0.462 (inactive)
[5]
  z-score: -0.708 (inactive)
[6]
  z-score: -0.405 (inactive)
[7]
  z-score: -0.512 (inactive)
[8]
  z-score: -0.897 (inactive)
[9]
  z-score: 0.651
[10]
  composite z-score: 0.0408

## C[C@@H](c1ccccc1)N1C(=O)[C@H]2[C@H]3[C@H](O)[C@H](O)CC(=NOCc4ccccc4)[C@@H]3CC[C@H]2C1=O
[1]
  z-score: -0.511
[2]
  z-score: -0.123 (inactive)
[3]
  z-score: -0.457 (inactive)
[4]
  composite z-score: 0.805 (inactive)
[5]
  z-score: -0.0819 (inactive)
[6]
  z-score: -0.183 (inactive)
[7]
  z-score: -0.241 (inactive)
[8]
  z-score: -0.0934 (inactive)
[9]
  z-score: -0.181
[10]
  composite z-score: -0.185

## CC(=O)OC[C@H]1O[C@H](C#CCC2CCCCC2)C=C[C@@H]1OC(C)=O
[1]
  z-score: 0.0616
[2]
  z-score: -3.69 (inactive)
[3]
  z-score: -2.52 (inactive)
[4]
  composite z-score: -0.529 (inactive)
[5]
  z-score: 0.781 (inactive)
[6]
  z-score: 0.143 (inactive)
[7]
  z-score: 1.07 (inactive)
[8]
  z-score: 0.591 (inactive)
[9]
  z-score: -1.24
[10]
  composite z-score: -0.0314

## CC(C)=NOC[C@@H](O)[C@H]1O[C@@H]2OC(C)(C)O[C@@H]2[C@H]1O
[1]
  z-score: -0.831
[2]
  z-score: -0.0545 (inactive)
[3]
  z-score: -0.369 (inactive)
[4]
  composite z-score: 0.759 (inactive)
[5]
  z-score: -0.443 (inactive)
[6]
  z-score: 0.0762 (inactive)
[7]
  z-score: 0.757 (inactive)
[8]
  z-score: 0.704 (inactive)
[9]
  z-score: -0.686
[10]
  composite z-score: -0.389

## CC(CCN1CCCc2nc(C)c(C)cc21)=NO[C@H](C)c1cn([C@@H]2COC[C@H]2O)nn1
[1]
  z-score: -0.537
[2]
  z-score: 0.593 (inactive)
[3]
  z-score: -0.144 (inactive)
[4]
  composite z-score: -0.0105 (inactive)
[5]
  z-score: -0.525 (inactive)
[6]
  z-score: 0.836 (inactive)
[7]
  z-score: 0.973 (inactive)
[8]
  z-score: 0.741 (inactive)
[9]
  z-score: -1.6
[10]
  composite z-score: 0.0264

## CC(CCC(=O)OC[C@H]1O[C@H](C#Cc2ccccc2)C=C[C@@H]1Oc1ccc(C)cc1)=NOC(C)CN1CCCCc2nc(C)c(C)cc21 (stereo not given in full)
[1]
  z-score: 0.172
[2]
  z-score: 0.546 (inactive)
[3]
  z-score: -0.0229 (inactive)
[4]
  composite z-score: -0.669 (inactive)
[5]
  z-score: 0.311 (inactive)
[6]
  z-score: 0.46 (inactive)
[7]
  z-score: 0.125 (inactive)
[8]
  z-score: -0.116 (inactive)
[9]
  z-score: 0.304
[10]
  composite z-score: -0.102

## CC(C)=NOC(C)CN1CCCCc2nc(C)c(C)cc21 (stereo not given)
[1]
  z-score: -0.724
[2]
  z-score: 0.0416 (inactive)
[3]
  z-score: -0.408 (inactive)
[4]
  composite z-score: -0.241 (inactive)
[5]
  z-score: 0.547 (inactive)
[6]
  z-score: 0.113 (inactive)
[7]
  z-score: 0.668 (inactive)
[8]
  z-score: -0.562 (inactive)
[9]
  z-score: -0.491
[10]
  composite z-score: 0.111
